{"source": "PubChem BioAssay AID504832", "about": "(National Center for Advancing Translational Sciences (NCATS), 2011)", "note": "The campaign covered roughly 310,000 compounds. About 18,000 (5.8%) were called active. Inconclusive results (about 22%) are left out. The list comes from a sample in which actives are over-represented; it also holds similar structures and randomly drawn compounds. Values without a mark were called inactive. The call rests on the fitted dose curve; in most records, active means well fitted inhibition curve with a large enough effect; inconclusive means small, poorly fitted or top-dose-only effect, or another doubt; inactive means no such curve, though single readings can be large or run the other way. On the % scale 0 is the no-effect control and ±100 the full control effect; potency means the concentration at half of the fitted maximal effect."}
{"assay": "Primary qHTS for delayed death inhibitors of the malarial parasite plastid, 48 hour incubation", "conditions": "P. falciparum luciferase growth in erythrocytes; series mostly up to 28.7 µM; activity change, negative = inhibition: at the top concentration", "how_it_was_run": "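Compounds are pin-transferred into medium, infected erythrocytes (2% hematocrit, 0.1% parasitemia final) are added, and plates sit one parasite generation at 37 C in 5% CO2. Detection reagent is then added and luminescence measured.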"}
{"smiles": "COc1ccc(OC)c(NC(=O)CCN2CCC(C)CC2)c1", "activity change, negative = inhibition": "19.5%"}
{"smiles": "COc1cc(C(=O)NCC(=O)NCCSc2ccc(Br)cc2)cc(OC)c1OC", "activity change, negative = inhibition": "37.5%"}
{"smiles": "NS(=O)(=O)c1cccc(NC(=O)CC23CC4CC(CC(Br)(C4)C2)C3)c1", "activity change, negative = inhibition": "25.6%"}
{"smiles": "CCOc1ccc(S(=O)(=O)Nc2cccc(C(=O)NCC3(N4CCCCC4)CCCCC3)c2)cc1", "Potency": "14.7 µM (active)"}
{"smiles": "COc1ccc([C@H]2CC(=O)C=C(/C=C/c3ccccc3)C2)cc1", "activity change, negative = inhibition": "-11.3%"}
{"smiles": "Cc1cccc(N(Cc2ccccc2)C(=O)c2cc(S(=O)(=O)N3CCOCC3)ccc2F)c1", "Potency": "11.7 µM (active)"}
{"smiles": "COc1ccc(C2=NN(C(=O)CSc3nc(=O)n4ccc(C)cc4n3)C(c3ccc(C)cc3)C2)cc1", "note": "(centres undefined)", "Potency": "9.28 µM (active)"}
{"smiles": "Cc1c(C(=O)NC2CCCCC2)oc2ccccc12", "activity change, negative = inhibition": "71.4%"}
{"smiles": "COc1ccc(CN2CCN(C(=O)CCC(=O)Nc3nnc(C(C)C)s3)CC2)cc1F", "activity change, negative = inhibition": "-1.74%"}
{"smiles": "COc1ccc(C[C@H](C(=O)O)N2C(=O)c3ccc(C(=O)O)cc3C2=O)cc1", "activity change, negative = inhibition": "11.4%"}
{"smiles": "CCN1C(=O)[C@H]2[C@@H](c3ccc(-c4ccc(F)cc4)cc3)N[C@@](Cc3ccccc3)(C(=O)OC)[C@H]2C1=O", "Potency": "4.65 µM (active)"}
{"smiles": "COCCN1C=C2C(=O)C(C)(OC(=O)C3CCCC3)C(=O)C=C2C=C1c1ccsc1", "note": "(centres undefined)", "activity change, negative = inhibition": "33.1%"}
{"smiles": "COc1cc(C2/C(=C(\\O)c3ccc4c(c3)CC(C)O4)C(=O)C(=O)N2c2nnc(C)s2)cc(OC)c1OC", "note": "(centres undefined)", "activity change, negative = inhibition": "2.05%"}
{"smiles": "Cc1ccnc(N2C(=O)c3ccc([N+](=O)[O-])cc3C2=O)c1", "activity change, negative = inhibition": "-3.81%"}
{"smiles": "CCn1c(SC(C)C(=O)Nc2ccc(N3CCOCC3)cc2)nnc1-c1ccco1", "note": "(centres undefined)", "activity change, negative = inhibition": "7.63%"}
{"smiles": "N#CC(C#N)=CN=c1ccn(Cc2ccc(Cl)cc2Cl)cc1", "Potency": "2.94 µM (active)"}
{"smiles": "Cc1csc2nc(O)c(C(=O)NCCN3CCOCC3)c(=O)n12", "activity change, negative = inhibition": "-13.4%"}
{"smiles": "COC(=O)C1=C(c2ccc(C(C)=O)cc2)C[C@@H]2CC[C@H]1N2C(=O)NCCNC(C)=O", "activity change, negative = inhibition": "37.2%"}
{"smiles": "COc1ccc(CNC(=O)C(c2ccc(O)cc2)N(Cc2ccco2)C(=O)c2snc(C(N)=O)c2N)cc1", "note": "(centres undefined)", "Potency": "13.1 µM (active)"}
{"smiles": "O=C(COc1cccc(Cl)c1)NCc1ccccc1", "activity change, negative = inhibition": "10.5%"}
{"smiles": "COc1ccc(C(=O)NCc2nnc(SCC(=O)NC3=NCCS3)n2C)cc1", "activity change, negative = inhibition": "10.4%"}
{"smiles": "O=C(NCC(=O)N1CCCCCCC1)c1ccccc1Cl", "activity change, negative = inhibition": "51.7%"}
{"smiles": "NC1=NC[C@@H](Cc2ccc(O)cc2)N1CC1CCCCC1", "Potency": "6.57 µM (active)"}
{"smiles": "CCOCC(=O)Nc1ncc(S(=O)(=O)c2ccc([N+](=O)[O-])cc2)s1", "activity change, negative = inhibition": "-20.2%"}
{"smiles": "Cc1cccc(N(C)C(=O)c2cc(S(=O)(=O)N3CCCCC3)c[nH]2)c1", "activity change, negative = inhibition": "8.72%"}
{"smiles": "COc1ccc(S(=O)(=O)N2CCCCC2)cc1Br", "activity change, negative = inhibition": "-17.1%"}
{"smiles": "O=C(CN1CCCSc2ccccc21)N1CCN(S(=O)(=O)c2ccccc2)CC1", "activity change, negative = inhibition": "4.98%"}
{"smiles": "O=C(c1ccccc1-c1ccccc1)N1CCOCC1", "activity change, negative = inhibition": "9.71%"}
{"smiles": "O=C(OCC(=O)N(CCc1ccccc1)Cc1ccccc1)c1ccccc1[N+](=O)[O-]", "activity change, negative = inhibition": "33.7%"}
{"smiles": "COc1ccc(C2=NS(=O)(=O)N(C)C(C(=O)NC(C)c3ccccc3)=C2)cc1", "note": "(centres undefined)", "activity change, negative = inhibition": "3.81%"}
{"smiles": "COc1ccccc1-n1c(SCC(=O)O)nc2sc3c(c2c1=O)CCC3", "activity change, negative = inhibition": "-4.58%"}
{"smiles": "COc1ccc([N+](=O)[O-])cc1NCC(=O)c1ccc(C)cc1", "activity change, negative = inhibition": "-14.1%"}
{"smiles": "CN(C)S(=O)(=O)c1ccc(C(=O)NCC2(N3CCOCC3)CCCCC2)cc1", "activity change, negative = inhibition": "-19.4%"}
{"smiles": "CCN1C(=O)[C@H]2[C@@H](c3ccc(-c4ccc(OC)cc4)cc3)N[C@@](Cc3ccccc3)(C(=O)OC)[C@H]2C1=O", "Potency": "9.28 µM (active)"}
{"smiles": "CCC1CCCCN1CCCNC(=O)Cn1nc(-c2ccccc2)ccc1=O", "note": "(centres undefined)", "activity change, negative = inhibition": "4.91%"}
{"smiles": "CC(NC(=O)c1cc(=O)[nH]c2ccccc12)c1ccc(F)cc1F", "note": "(centres undefined)", "activity change, negative = inhibition": "-8.85%"}
{"smiles": "Cc1cc(C)cc(NC(=O)CN2C(=O)c3ccccc3C2=O)c1", "activity change, negative = inhibition": "7.91%"}
{"smiles": "COc1ccc(CNC(=O)C2CCN(C(=O)c3ccccc3)CC2)cc1", "activity change, negative = inhibition": "-3.24%"}
{"smiles": "CCOC(=O)N1CCC(NC(=O)CCc2ccccc2)CC1", "activity change, negative = inhibition": "-17.2%"}
{"smiles": "COC(=O)[C@]1(C)CCC[C@@]2(C)C3CC[C@]4(OC(C)=O)C[C@@]3(CCC21)CC4=NO", "note": "(some centres undefined)", "activity change, negative = inhibition": "0%"}
{"smiles": "COc1ccc(C(C(=O)NC2CCCCC2)N(C(=O)c2snc(C(N)=O)c2N)c2ccccc2OC)cc1", "note": "(centres undefined)", "Potency": "14.7 µM (active)"}
{"smiles": "Cc1cccc(C(=O)OC(C)CN2CCCC2)c1", "note": "(centres undefined)", "activity change, negative = inhibition": "-4.2%"}
{"smiles": "COc1ccc(-c2cc(C(=O)NC(Cc3c[nH]c4ccccc34)C(=O)O)c(C)o2)cc1OC", "note": "(centres undefined)", "activity change, negative = inhibition": "36.3%"}
{"smiles": "O=S(=O)(Nc1cccc(-n2cnnn2)c1)c1cnc(Cl)c(Cl)c1", "activity change, negative = inhibition": "-12.1%"}
{"smiles": "O=C(CN1CCN(C(=O)c2ccco2)CC1)Nc1ccc(Cl)c(C(F)(F)F)c1", "activity change, negative = inhibition": "-1.32%"}
{"smiles": "COC(=O)CN(C(=S)Nc1ccc(Cl)cc1)C1CC(=O)N(c2ccc(OC)cc2)C1=O", "note": "(centres undefined)", "activity change, negative = inhibition": "-15%"}
{"smiles": "CCOC(=O)CN1CCC(c2ccccc2)CC1", "activity change, negative = inhibition": "-10.5%"}
{"smiles": "O=C(NCC1(N2CCCCC2)CCCCC1)c1ccc(NS(=O)(=O)c2ccc(F)cc2)cc1", "Potency": "14.7 µM (active)"}
{"smiles": "CCc1ccc(-c2nn(-c3ccccc3)cc2CSC(=N)N)cc1", "Potency": "4.15 µM (active)"}
{"smiles": "CN1CCN(CCNC(=O)Nc2ccccc2[N+](=O)[O-])CC1", "activity change, negative = inhibition": "-5.7% [at 0.00184 µM]"}
{"smiles": "O=C(COc1ccccc1Cl)N1CCCCCCC1", "activity change, negative = inhibition": "-18.6%"}
{"smiles": "O=C(O)c1ccc(N/N=C/c2cn(-c3ccccc3)nc2-c2cccs2)cc1", "Potency": "0.828 µM (active)"}
{"smiles": "CCOCCCNc1c(CC)c(C)c(C#N)c2nc3ccccc3n12", "Potency": "3.29 µM (active)"}
{"smiles": "Cc1cccc(C(=O)Nc2nnc(S(=O)(=O)N3CCCCCC3)s2)c1", "activity change, negative = inhibition": "66.9%"}
{"smiles": "CS(=O)(=O)N(CC(=O)Nc1ccc(F)cc1)C1CCCCC1", "activity change, negative = inhibition": "33.5%"}
{"smiles": "O=C(O)/C=C/c1cn(-c2ccccc2)nc1-c1cccs1", "activity change, negative = inhibition": "43.4%"}
{"smiles": "Cc1cc(NC(=O)COc2ccc(Cl)cc2Cl)n(CCC#N)n1", "activity change, negative = inhibition": "59.7%"}
{"smiles": "Cc1ccc(N=C2SCCCN2C(=O)c2cccc(N3C(=O)CCC3=O)c2)cc1Cl", "activity change, negative = inhibition": "0.551%"}
{"smiles": "CCN(CC)P(=O)(Oc1cccc(C)c1)N(CC)CC", "activity change, negative = inhibition": "-9.58%"}
{"smiles": "COc1c(C)c2c(c(O)c1C/C=C(\\C)CCC(=O)O)C(=O)OC2", "Potency": "2.56 µM (active)"}
{"smiles": "O=C(Nc1ccc(C2CC2(Cl)Cl)cc1)c1cccc([N+](=O)[O-])c1", "note": "(centres undefined)", "activity change, negative = inhibition": "-0.243%"}
{"smiles": "Cc1ccc(C)c(-n2c(SCC(=O)O)nc3sc4c(c3c2=O)CCCC4)c1", "activity change, negative = inhibition": "-7.11%"}
{"smiles": "CC(=O)Nc1ccc(NC(=O)CSc2nnnn2C2CCCCC2)cc1", "activity change, negative = inhibition": "0.533%"}
{"smiles": "C=CCNC(=S)N/N=C/c1ccc(C)s1", "Potency": "4.65 µM (active)"}
